Source: PubChem BioAssay (National Center for Advancing Translational Sciences (NCATS))
PINK1 modulator – changes PINK1 expression; PINK1 immunofluorescence, high-content cytometry, 24 h; Potency, µM (series often up to 76.6 µM), without a hit: top-dose activation (PINK1 increase), usual class: activators; actives 0.2% (n = 410,000); AID 624263; active means well fitted activation curve with a large enough effect; inconclusive means small, poorly fitted or top-dose-only effect; cell line not stated here; further: % of control where 0% means no effect; nearly all actives have a fitted effect of over 65% in size
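Decision-based qHTS: stable cells, 24 h exposure to five compound concentrations, CCCP as control. Fixed cells stained for PINK1 plus nuclear, mitochondrial and cell markers, cytometer read.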
ClpP mod – qHTS Assay for Activators of ClpP. ATP-dependent Clp protease proteolytic subunit (Bacillus subtilis (strain 168)), P80244. purified B. subtilis ClpP, FRET peptide cleavage, 20 min. Potency, µM (top dose mostly 57.5 µM), for inactives: at the top dose activity change, negative = active. actives 1.9% (n = 340,000); active means well fitted falling curve with a large enough effect; inconclusive means small, poorly fitted or top-dose-only effect; inactive means no such curve, though single readings can be large or run the other way; further: the source files actives as falling curves though it sought activators and does not explain the sign; nearly all actives have a fitted effect of over 65% in size
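Purified B. subtilis ClpP, 10 microg/mL final in Tris/HCl pH8 with KCl, BSA, glycerol and Tween-20, cleaved an Abz/nitrotyrosine-quenched decapeptide. Fluorescence (ex 320, em 430) was read at 0 and 20 min at room temperature. Delta was normalized to 5.8 microM ADEP and DMSO/no-enzyme controls.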
RORgamma inh – inhibitors of mouse ROR gamma transcriptional activity. P51450. Drosophila S2 Gal4-RORgamma UAS-luciferase reporter, 20 h. Potency, µM (series often up to 53.6 µM), without a hit: at the top dose activity change, negative = inhibition, usual class: inhibitors. actives 5.4% (n = 310,000); further: on the % scale 0 is the no-effect control and ±100 the full control effect; nearly all actives have a fitted effect of over 60% in size
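Drosophila S2 cells stably expressing Gal4-DBD/mouse RORγ fusion under metallothionein promoter plus UAS-luciferase; compound 1 h, then 700 uM CuSO4 induction for 20 h at ambient temperature; inhibition read as reduced luminescence.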
Gal4-VP16 FLuc – inhibits Gal4-VP16 luciferase reporter, ROR gamma counter-screen. AID 2546. actives 3.5% (n = 310,000). Potency, µM (series often up to 53.6 µM), inactives show at the top dose activity, negative = inhibition, most hits filed as inhibitors. Drosophila S2 Gal4-VP16 UAS-luciferase, luminescence, 20 h;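 further: Gal4-VP16 expression switched on by copper sulfate through the metallothionein promoter; on the % scale 0 is the no-effect control and ±100 the full control effect; nearly all actives have a fitted effect of over 50% in size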
Epigenetic derep – derepresses silenced GFP reporter in murine cells; murine LDR cells, GFP reporter derepression, 30 h; Potency, µM (series often up to 53.9 µM), for inactives: at the highest dose GFP activation, usual class: activators; actives 0.2% (n = 280,000); AID 1865; further: % of control where 0% means no effect; nearly all actives have a fitted effect of over 60% in size
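In this reporter-derepression format, murine cells bearing a silenced integrated CMV-GFP locus incubate with test compound (30 h, 37 C), then are washed and imaged; fluorescent objects of 20–120 um count as induced cells.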
Sfp inh – Sfp phosphopantetheinyl transferase inhibition; Biochemical Sfp PPTase activity, qHTS; AID 1490; Q9F4F7; actives 3.5% (n = 310,000); Potency, µM, without a hit: largest response in the series, negative = inhibition, hits mostly inhibitors;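 further: the enzyme is Sfp with the accession as filed and its product quenches rhodamine fluorescence; 0% = enzyme reaction without inhibitor and -100% = no enzyme wells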
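After 15 min at room temperature with compound, 15 nM Sfp received 5 uM rhodamine-CoA plus 12.5 uM BHQ-2-ybbR (50 mM Hepes pH 7.6, 10 mM MgCl2). Rate came from the fluorescence difference over 30 min, ex 525/em 598 nm.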
Numbers without * were called inactive; ? = inconclusive; / = no result shown; [ ] = another dose, or the depositor's remark. Shown are actives, neighbours in structure and some others; about 8.1% of the full set was active somewhere. Unless noted, the call rests on the fitted dose curve; in most records, active means well fitted curve in the direction sought with a large enough effect; inconclusive means small, poorly fitted or top-dose-only effect, or another doubt; inactive means no such curve, though single readings can be large; an effect the other way counts as inactive or inconclusive. Potency means the concentration at half of the fitted maximal effect.

SMILES	PINK1 modulator	ClpP mod	RORgamma inh	Gal4-VP16 FLuc	Epigenetic derep	Sfp inh
CCCCOC1(c2ccccc2)NC(=S)NN=C1c1ccccc1 (stereo not drawn)	/	/	10µM*	?	0%	6%
CCCn1c(C(C)Nc2nc(-c3cc(Cl)c(N)c(Cl)c3)cs2)nc2cc(Cl)c(N3CCCCC3)cc21 (stereo not drawn)	3%	-1%	14µM*	1%	/	3%
CN1C2CCC1CC(OC(=O)C(O)c1ccccc1)C2 (stereo not drawn)	/	/	-12%	1%	-1%	35%
CN1/C(=C\C(=O)C[n+]2cccc(Br)c2)C(C)(C)c2ccccc21	0%	1%	11%	13µM*	2%	22%
COc1cc(-c2n[nH]c(=S)n2-c2ccc(Br)cc2)cc(OC)c1OC	5%	-3%	8.9µM*	?	/	-3%
Cn1c2ccccc2c2nnc(SCCOc3ccccc3)nc21	1%	5%	/	/	/	/
Cc1ccc(OCC(=O)N2N=C(C(F)(F)F)CC2(O)C(C)(C)C)cc1C (stereo not drawn)	5%	2%	-70%	?	3%	9%
O=C(Nc1ccccn1)c1cc2cc([N+](=O)[O-])ccc2s1	2%	0%	?	2%	-1%	12%
CCOC(=O)c1ccc(NC(=S)NCc2ccccc2)cc1	?	-1%	14µM*	?	/	-5%
Cc1nnc2sc(-c3csc4c3CCCC4)nn12	-1%	-9%	-35%	1%	2%	1%
Cc1ccc(CN2CCN(C3CCN(C(=O)Nc4ccccc4C(F)(F)F)CC3)C(=O)C2=O)cc1	7%	1%	/	/	-1%	/
CC(C)(CC(=O)NCc1ccc(Cl)cc1Cl)CC1=NS(=O)(=O)c2ccccc2N1	45µM*	4%	/	/	1%	/
CC(C)CCNC(=O)c1cn(CC(C)C)c(=O)c2c1c1ccccc1n2C	1%	?	-5%	0%	/	9%
CC(C)NC(=O)c1onc(CSc2cccc3ccccc23)c1C(=O)O	0%	0%	18µM*	?	-1%	-2%
Fc1ccccc1NC(=S)N/N=C/c1ccccc1Br	2%[38.3 µM]	1%	3.2µM*	4.5µM*	-1%	5%
O=C(CCCN1C(=O)/C(=C/c2cccs2)SC1=S)NNC(=O)c1ccccc1O	6%	-4%	-34%[10 µM]	?	0%	21%
Cc1cc(C)cc(NC(=S)Nc2cccc3ccccc23)c1	0%	4%	22%	22%	/	4%
CCN(CC)CCCNC(=O)c1nn(-c2ccc(OC)c(Cl)c2)c(=O)c2c1c1ccccc1n2C	1%	-8%	/	/	10%	/
Cc1cc(-c2n[nH]c(=S)n2/N=C/C=C/c2ccco2)n[nH]1	0%	/	-2%	-1%	1%	56µM*
O=C(NC(=S)NCc1ccccc1)c1ccc(Br)o1	/	/	?	13µM*	/	-4%
Cc1cccc(N2CCN(C(=O)c3ccc(NC(=O)c4nsc5ccccc45)cc3)CC2)c1C	1%	-16%	/	/	-3%	/
Cc1ccc(/C=N/NC(=O)c2cccc(S(=O)(=O)Nc3cccc(Cl)c3)c2)o1	3%	-21%	13µM*	?	1%	2%
COc1cccc(N2CCN(C(=O)Cn3cnc4onc(-c5ccc(F)cc5)c4c3=O)CC2)c1	-4%	-5%	/	/	0%	/
COc1ccc(-c2noc(CCC(=O)Nc3cccnc3)n2)cc1	3%	1%	?	-11%	/	19%
CCc1ccc2oc(-c3cccc(N)c3)nc2c1	1%	-2%	10µM*	14µM*	-1%	1%
SMILES	PINK1 modulator	ClpP mod	RORgamma inh	Gal4-VP16 FLuc	Epigenetic derep	Sfp inh
CC12CCC=CC1C(c1ccc(/C=C/c3ccccc3)cc1F)N(Cc1ccccc1)C2=O (stereo not drawn)	/	/	12%	-9%	/	-21%
COc1ccc(-c2cc3nc(C)cc(N)n3n2)cc1	0%	-5%	11µM*	10µM*	-1%	5%
O=C1c2ccccc2NC(c2ccc(Cl)cc2Cl)N1O (stereo not drawn)	2%	3%	3.5µM*	10µM*	0%	2%
Cc1c(Cl)cccc1NC(=O)CCC(=O)N/N=C/c1ccc[nH]1	?	-3%	?	?	-1%	45µM*
CCOc1ccc(CCNC(=O)c2ccc3c(c2)N(Cc2ccccc2)C(=O)c2ccccc2S3=O)cc1OCC (stereo not drawn)	2%	-2%	/	/	0%	/
O=C(NC1CCCCNC1=O)c1ccc(Cl)cc1 (stereo not drawn)	-1%	28µM*	?	8%	1%	-2%
COc1ccc(-c2cc3nnc(-c4ccccc4)nc3s2)cc1	1%	-8%	-43%	-13%	4%	40µM*
CCn1c(=O)c2sccc2n2c(CCC(=O)Nc3ccc(OC)cc3OC)nnc12	0%	-1%	/	/	-2%	/
CC(C)c1ccc(/C=C2\CC/C(=C\C=N\N(C)C)C2=O)cc1	7%	-11%	?	?	?	79µM*
CCOC(=O)COc1ccc2c3c(c(=O)oc2c1C)CCC3	-1%	13µM*	16%	0%	0%	3%
CCOC(=O)c1c(NC(=O)C[n+]2ccc(Cc3ccccc3)cc2)sc(C)c1C	3%	/	?	?	-1%	25µM*
Nc1cc(=O)[nH]c(SCC(=O)Nc2cc(S(=O)(=O)N3CCCCCC3)ccc2Cl)n1	8%	-4%	/	/	/	/
O=C(COC(=O)c1ccc(Br)cc1)Nc1cccnc1Cl	-1%	-2%	/	/	/	/
CCCCCCn1cc(C(=O)O)c(=O)c2ccccc21	-2%	-1%	1%	11%	-9%	10%
O=C1c2ccccc2NC(c2c(Cl)cccc2Cl)N1Cc1ccccc1 (stereo not drawn)	0%	32µM*	?	-13%	-2%	27%
CC(C)[C@H](NC(=O)OC(C)(C)C)c1nnc(SCC(=O)Nc2ccc(Br)cc2)o1	-1%	0%	2.5µM*	32µM*	-13%	24%
Cc1cc(NC(=S)NC(=O)c2ccccc2)ccc1-c1cc2ccccc2oc1=O	?	11%	0.4µM*	-48%	-1%	?
O=C(CSc1nnc(-c2ccco2)c(-c2ccco2)n1)Nc1ccccc1	-2%	-1%	15%	5%	1%	8.9µM*
COc1cccc(-c2nc(SCc3cc(=O)c4cc(Cl)ccc4[nH]3)n[nH]2)c1	6%	3%	/	/	-1%	/
Cc1oc(-c2cccc(Br)c2)nc1Cn1c(SCc2cccc(F)c2)nc2cccnc21	2%	?	/	/	-1%	/
S=c1ccss1	0%	/	13µM*	?	1%	?
